# 12-LOX inh – inhibitors of human 12S-lipoxygenase ALOX12; P18054; purified 12hLO, xylenol orange hydroperoxide absorbance; Potency, µM (top dose mostly 108 µM), without a hit: at the highest dose activity change, negative = inhibition, usual class: inhibitors; 580,000 compounds, 1.1% hits; AID 1671190; also: potency is read from the fitted curve at half-maximal effect
# Target sequence (P18054 whole entry, looked up): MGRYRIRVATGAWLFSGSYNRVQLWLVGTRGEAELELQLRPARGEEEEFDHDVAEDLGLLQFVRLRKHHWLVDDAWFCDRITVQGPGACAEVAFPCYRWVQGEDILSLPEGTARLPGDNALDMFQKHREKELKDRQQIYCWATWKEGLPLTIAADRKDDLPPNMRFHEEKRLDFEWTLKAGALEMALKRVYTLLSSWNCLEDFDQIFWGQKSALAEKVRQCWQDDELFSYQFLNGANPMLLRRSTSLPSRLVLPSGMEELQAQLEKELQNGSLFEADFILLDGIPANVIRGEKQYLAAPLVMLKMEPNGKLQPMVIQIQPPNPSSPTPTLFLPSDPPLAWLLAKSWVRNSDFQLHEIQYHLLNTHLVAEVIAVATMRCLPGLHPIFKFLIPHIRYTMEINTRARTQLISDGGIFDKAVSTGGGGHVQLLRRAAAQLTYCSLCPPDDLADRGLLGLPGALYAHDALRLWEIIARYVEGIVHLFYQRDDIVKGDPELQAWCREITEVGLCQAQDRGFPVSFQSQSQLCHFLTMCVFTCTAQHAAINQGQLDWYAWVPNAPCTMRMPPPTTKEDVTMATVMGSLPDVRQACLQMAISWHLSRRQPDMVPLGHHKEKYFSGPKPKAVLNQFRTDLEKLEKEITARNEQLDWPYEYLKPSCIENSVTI
#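 Purified human 12hLO at 150 nM in 25 mM Hepes, 0.01% Triton X-100, pH 7.0, preincubated 15 min at room temperature with compound. Reaction started with 40 uM arachidonic acid, 30 min at room temperature. Hydroperoxide measured by Fe-xylenol orange, 573/405 nm absorbance ratio.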
# IL1B secr inh – inhibitors of inflammasome signaling (IL-1 beta secretion). THP-1 LPS/ATP IL-1B secretion, AlphaLISA, 16 h; hits give low values. activity change, % at 57.5 µM. AID 743279. 360,000 compounds, 4.7% hits; in the data active = activity change below about -50%; inconclusive = mostly about -30% to -49%
#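 THP-1 cells pretreated 1 hr with compounds (up to 57.5 uM final), then stimulated with LPS (250 ng/mL final) plus ATP (1.25 mM final); secreted IL-1B measured by AlphaLISA after 16 hr, decreased signal indicating inhibition.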
# HT1080 IDH1KD tx – kills HT-1080 cells with IDH1 knockdown; HT-1080 IDH1 knockdown viability, ATP luminescence, 48 h; Potency, µM (titrated, usually from 46.1 µM), for inactives: at the top dose activity, negative = toxicity, usual class: cytotoxic; 360,000 compounds, 2% hits; AID 686971;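 also: potency is read from the fitted curve at half-maximal effect; 0% = DMSO wells and -100% = cell-free medium wells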
#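 After a 2 h attachment period, IDH1KD HT-1080 cells took pin-transferred compound for 48 h at 37 °C; ATP-based luminescence after 10 min room-temperature reagent incubation reported viability.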
# TDP1 cell noCPT – qHTS for Inhibitors of human tyrosyl-DNA phosphodiesterase 1 (TDP1): qHTS in cells in absence of CPT; 420,000 compounds, 15% hits; AID 686978, 2013; DT40 Tdp1-/- hTDP1 cells, no CPT, ATP luminescence, 48 h; Potency, µM (titrated, usually from 46.2 µM), without a hit: top-dose activity change, negative = growth inhibition, hits mostly inhibitors; also: potency is read from the fitted curve at half-maximal effect; nearly all actives have a fitted effect of over 55% in size
#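 A cellular qHTS used chicken DT40 cells lacking endogenous Tdp1 but carrying stably transfected human TDP1. Compounds were applied without camptothecin, and cell growth kinetics were judged by ATP-dependent luminescence after ≥48 hr.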
# DT40 TDP1 CPT – growth inhibition of DT40 Tdp1-/-;hTDP1 cells with camptothecin (screen for TDP1 inhibitors) | chicken DT40 Tdp1-/-;hTDP1 cells + 20 nM CPT, ATP luminescence, 48 h | Potency, µM (highest dose often 46.2 µM), without a hit: at the top dose activity change, negative = growth inhibition, usual class: inhibitors | 420,000 compounds, 12% hits; also: potency is read from the fitted curve at half-maximal effect; nearly all actives have a fitted effect of over 55% in size
#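 Cell growth measured by CellTiter-Glo luminescence after a minimum 48 h, 37 C compound exposure with 20 nM CPT in Tdp1-knockout DT40 cells stably expressing hTDP1, seeded 400/well; qHTS titration format.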
# HT1080NT lethal – kills 2HG-producing HT-1080-NT fibrosarcoma cells | HT-1080-NT fibrosarcoma viability, CellTiter-Glo ATP luminescence, 48 h | Potency, µM (doses to about 46.1 µM), for the others: at the highest dose activity, negative = less viability, most hits filed as cytotoxic | 360,000 compounds, 1.6% hits | AID 686970;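 also: NT is the 2HG producing partner of a matched IDH1 knockdown line; potency is read from the fitted curve at half-maximal effect; 0% = DMSO-treated cells and -100% = media-only wells without cells; nearly all actives have a fitted effect of over 55% in size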
#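 A 48-hour cytotoxicity screen used HT-1080-NT cells plated 2 hours before compound delivery. ATP-based CellTiter-Glo luminescence measured viability, normalized to DMSO and no-cell controls.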
# Active calls of the source: *; ? = inconclusive; . = no result shown; [ ] = remark or other dose. Shown is part of a subset that was picked to be rich in hits. Unless noted, calls follow the shape of the dose curve; as a rule, active = well fitted curve in the direction sought with a large enough effect; inconclusive = small, poorly fitted or top-dose-only effect, or another doubt; inactive = no such curve, though single readings can be large; an effect the other way counts as inactive or inconclusive. Unless noted, % is scaled to controls: 0 for no effect and ±100 for the full control effect.
SMILES,12-LOX inh,IL1B secr inh,HT1080 IDH1KD tx,TDP1 cell noCPT,DT40 TDP1 CPT,HT1080NT lethal
CCN(CC)c1ccc(NC(=O)COc2ccccc2C)cc1S(=O)(=O)Nc1ccccc1OC,?,11,16%,15µM*,?,18%
COc1ccc(CCNc2cc(C)nc(N)n2)cc1OC,0%,-2,-3%,?,?,4%
c1ccc2c(-c3ccc(OCCN4CCCCC4)cc3)c(-c3ccsc3)sc2c1,-10%,-4,-3%,16µM*,16µM*,-2%
Cc1ccc(S(=O)(=O)c2nnn3c2nc(NC2CCCCCC2)c2sccc23)cc1C,-19%,.,.,21µM*,15µM*,.
CC(C)N(C(=O)[C@H]1C[C@H](CC(=O)NCCCn2ccnc2)C(=O)N2CCc3c([nH]c4cc(-c5ccco5)ccc34)[C@]12C)C(C)C,-6%,0,11%,-11%,-6%,6%
O=C(CN1CCN(c2cccc(Cl)c2)CC1)NCc1ccccc1,9%,-8,-10%,?,-21%,-4%
CCOc1cc(-c2nnc(SCC(=O)NCc3ccccc3)nc2-c2ccc(OC)c(OCC)c2)ccc1OC,-28%,.,.,3.3µM*,5.8µM*,.
CCc1cccc(NC(=O)Cn2c(-c3ccc(F)cc3)cc(C(C)=O)c2C)c1,-28%,.,.,16µM*,13µM*,.
O=C1NC(c2ccccc2)=N/C1=C/c1ccco1,?,-10,-23%,2%,-2%,-30%
O=C(NC(=S)NCc1ccccc1)c1ccccc1[N+](=O)[O-],-7%,18,-15%,?,4%,-13%
CCOc1ccccc1CNC(=O)c1cnc2sc(N3CCCC3)nn2c1=O,-9%,.,.,16µM*,15µM*,.
CCc1ccccc1NC(=O)N1CCc2ccccc21,-17%,-4,9%,?,23µM*,-4%
COc1ccc(CCN(C(=O)c2ccco2)C(C(=O)NC2CCCC2)c2ccncc2)cc1OC (stereo unspecified),-12%,-15,-2%,-18%,-14%,-2%
Cc1ccc(NC(=O)c2cc3c(s2)CCC3)cc1C,0%,.,.,.,.,.
Nc1ccc2c(c1)ncn2CCCn1cnc2cc(N)ccc21,13%,-3,-33%,?,21µM*,-6%
Nc1c(N=Nc2ccc([N+](=O)[O-])cc2)c(S(=O)(=O)O)cc2cc(S(=O)(=O)O)c(/C=C/c3ccccc3)c(O)c12,.,.,.,14µM*,10µM*,.
CCOC(=O)c1c(NC(=O)C2c3ccccc3Oc3ccccc32)sc(C)c1CC,-13%,.,.,-6%,12%,.
CCCCn1nnnc1C(c1ccccc1)N1CCc2ccccc2C1 (stereo unspecified),?,17,-12%,?,?,-26%
N=c1n(Cc2ccccc2Cl)c2ccccc2n1CC(O)c1ccco1 (stereo unspecified),1%,-4,-19%,?,-27%,-17%
COc1cc2cnc(-c3ccccc3)c(-c3cc(OC)c(OC)c(OC)c3)c2cc1OC,2%,-51*,?,13µM*,?,-28%
CCC(=O)N1CCC2(CC1)CC(C(=O)N1CCOCC1)N(C)C2 (stereo unspecified),45%,.,.,.,.,.
COc1ccc(NC(=O)C2Cc3c(-c4cccc(NC(C)=O)c4)ccnc3O2)cc1 (stereo unspecified),-2%,43,?,3.3µM*,3.7µM*,?
CC1Sc2ccc(S(=O)(=O)N3CCC(C(=O)Nc4ccc(Cl)cc4)CC3)cc2NC1=O (stereo unspecified),0%,-19,?,9.2µM*,21µM*,21µM*
CC(C)CC(C(=O)NCc1ccc(F)cc1)N1Cc2ccccc2C1=O (stereo unspecified),0%,.,.,?,?,.
COCCN(CCCc1ccccc1)CC(=O)N(C)C,23%,.,.,.,.,.
SMILES,12-LOX inh,IL1B secr inh,HT1080 IDH1KD tx,TDP1 cell noCPT,DT40 TDP1 CPT,HT1080NT lethal
COc1cncc(Nc2ncc(-c3cccc(F)c3)c3c2OCC3)c1,31%[176 µM],.,.,.,.,.
O=C(OCCNc1ncc(C(F)(F)F)cc1Cl)c1ccc(S(=O)(=O)N2CCOCC2)cc1,27%,7,9%,-4%,-1%,-3%
CC1(C)Cc2c(sc3nc(SCC(=O)O)nc(N)c23)CO1,26%,11,17%,-8%,13%,26%
CCOc1ccc(CCNC(=O)CCc2c(C)nc3cc(-c4ccccc4OC)nn3c2C)cc1,?,.,.,15µM*,?,.
CN(Cc1ccccc1)C(=O)c1cccc(NC(=O)Cc2cccc(NC(=O)C3CCN(C(=O)C4CC4)CC3)c2)c1,-2%,-5,0%,?,?,-6%
Cc1ccc(-c2noc(CN(C3CCCCC3)S(=O)(=O)c3ccc(C)cc3)n2)cc1,-12%,.,.,10µM*,13µM*,.
Cc1ccccc1NC(=O)CSc1nc2ccc(NC(=O)c3cccs3)cc2s1,-12%,.,.,21µM*,?,.
Cc1cc(O)c(C(=O)/C=C/c2ccccc2)c(=O)o1,?,-5,-15%,?,?,-4%
CC(C)CCn1c(NCCCO)nc2c1c(=O)[nH]c(=O)n2C,2%,.,.,.,.,.
COc1ccc(NC(=O)CSc2nc(C3CC3)nc3ccccc23)c(OC)c1,14%,-59*,-22%,23µM*,-20%,-1%
CCC1=NN(C(=O)c2ccc(Cl)cc2)C(O)(c2ccccc2)C1 (stereo unspecified),-8%,-8,-8%,?,23µM*,-12%
Cc1cccc2sc(NC(=O)CCNS(=O)(=O)c3cccc4nonc34)nc12,-13%,?,-25%,18µM*,?,-14%
Cn1nnnc1SC(C(=O)Nc1cccc(C(F)(F)F)c1)c1ccccc1 (stereo unspecified),9%,-72*,-16%,-17%,-19%,-7%
Cc1cc2ncc(-c3ccccc3)nc2cc1C,0%,23,2%,?,-13%,-1%
COC(=O)C1(CC2CC(c3ccncc3)=NO2)CCN(C(=O)OC(C)(C)C)CC1 (stereo unspecified),-2%,8,6%,21µM*,?,8%
O=C(O)C1CCc2nnc(C3CCN(C(=O)c4cccc(Cl)c4)C3)n21 (stereo unspecified),3%[6.33 µM],.,.,.,.,.
